This note sets out measurements from PubChem BioAssay.

A number with no mark means an inactive call. For some of these results: Measured potencies and affinities stand elsewhere. Active and inactive are the calls of the source. Unless noted, the rule behind the calls is not given here.

Experiment [1] is described as follows: antimalarial activity against Dd2 strain (AID 2302;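 active = growth inhibition above 50% at the single 2 µM test dose, taken to imply half-maximal potency below 2 µM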;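 note: 0% = DMSO untreated growth and 100% = chloroquine plus artemisinin killed control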). Particulars: P. falciparum Dd2 in RBCs, LDH growth readout, 72 h; at 2 µM; active compounds read high.
Experiment [2] can be described thus: HepG2 cytotoxicity, primary screen, cytotoxicity control for P. falciparum antimalarial project, cell-based, ATP luminescence (AID 2303;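 active = inhibition above 50%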;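 note: 0% = DMSO wells and 100% = digitonin-killed cells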). Particulars: HepG2 viability, 24-48 h, at 10 µM, active compounds read high.
For experiment [3], the target named is L-lactate dehydrogenase (Plasmodium falciparum (isolate CDC / Honduras)) (UniProt Q27743). Put plainly: PfLDH activity inhibition – cell lysate, 3D7 strain, counter-screen for P. falciparum growth inhibition project (AID 2304).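 Note: 0% = vehicle and 100% = reference inhibitor.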 Conditions: P. falciparum 3D7 crude extract, LDH APAD/NBT absorbance; at 2 µM; active compounds read high.
Experiment [4] in a line: inhibition of 3D7 malaria parasite growth – strain 3D7 (AID 2306).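 Note: 0% = DMSO wells and 100% = chloroquine plus artemisinin control wells.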 Particulars: P. falciparum 3D7 erythrocytic growth, LDH absorbance, 72 h; at 2 µM; active compounds read high.
Experiment [5] concerns the target Calcium-dependent protein kinase 1 (Plasmodium falciparum (isolate 3D7)) (UniProt P62344). Put plainly: PfCDPK1 kinase inhibitors, biochemical, TCAMS library (AID 1159585; cut-off not given, nearly all actives have IC50 up to about 0.98 µM;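 note: inhibitors leave more ATP so luminescence rises with inhibition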). Conditions: recombinant PfCDPK1, Kinase-Glo ATP depletion luminescence. (In general: In Kinase-Glo more light means more ATP remaining.)
The target in experiment [6] is Plasmodium falciparum protein kinase 6 (PK6, PF3D7_1337100) (UniProt Q8IDW1). Put plainly: PfPK6 kinase inhibitors, biochemical, TCAMS library (AID 1159586). Particulars: recombinant PfPK6, Kinase-Glo ATP depletion luminescence.
Experiment [7] deals with Protein kinase 7 (PK7), Plasmodium falciparum 3D7 (PF3D7_0213400) (UniProt Q7YTF7). Put plainly: inhibition of Plasmodium PK7 catalytic activity – biochemical, TCAMS antimalarial set, Kinase-Glo luminescence (AID 1159587). Conditions: recombinant PfPK7, Kinase-Glo ATP depletion luminescence.
The target in experiment [8] is Calcium-dependent protein kinase 4 (Plasmodium falciparum (isolate 3D7)) (UniProt Q8IBS5). Put plainly: PfCDPK4 kinase inhibitors, biochemical, TCAMS library (AID 1159588; cut-off not given, nearly all actives have IC50 up to about 0.91 µM). Conditions: recombinant PfCDPK4, Kinase-Glo ATP depletion luminescence.
Chain of Calcium-dependent protein kinase 4 (Plasmodium falciparum (isolate 3D7)) (Q8IBS5 whole entry, looked up): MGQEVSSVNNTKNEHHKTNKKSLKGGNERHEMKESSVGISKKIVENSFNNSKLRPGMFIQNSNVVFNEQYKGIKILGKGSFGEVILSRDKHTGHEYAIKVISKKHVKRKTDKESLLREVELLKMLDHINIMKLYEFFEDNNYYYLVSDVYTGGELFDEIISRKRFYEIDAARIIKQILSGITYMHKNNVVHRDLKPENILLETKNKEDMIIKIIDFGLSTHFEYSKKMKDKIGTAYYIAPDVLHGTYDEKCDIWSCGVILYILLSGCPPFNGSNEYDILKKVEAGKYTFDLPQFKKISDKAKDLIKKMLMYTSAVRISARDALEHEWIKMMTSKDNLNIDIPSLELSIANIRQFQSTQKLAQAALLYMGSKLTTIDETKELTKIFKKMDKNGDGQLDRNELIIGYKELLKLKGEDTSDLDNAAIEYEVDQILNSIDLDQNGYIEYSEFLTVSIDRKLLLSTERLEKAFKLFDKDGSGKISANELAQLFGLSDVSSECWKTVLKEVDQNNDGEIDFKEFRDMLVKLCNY

Chain of L-lactate dehydrogenase (Plasmodium falciparum (isolate CDC / Honduras)) (Q27743 whole entry, looked up): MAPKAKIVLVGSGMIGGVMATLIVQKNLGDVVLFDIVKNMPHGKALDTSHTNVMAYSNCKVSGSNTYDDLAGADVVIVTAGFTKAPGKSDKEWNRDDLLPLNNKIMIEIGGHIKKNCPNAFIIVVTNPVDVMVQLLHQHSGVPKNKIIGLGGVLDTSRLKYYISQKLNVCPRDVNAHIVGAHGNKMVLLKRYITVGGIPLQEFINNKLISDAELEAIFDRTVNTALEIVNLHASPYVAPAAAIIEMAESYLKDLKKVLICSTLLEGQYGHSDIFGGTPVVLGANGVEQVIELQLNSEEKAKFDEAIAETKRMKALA
Chain of Protein kinase 7 (PK7), Plasmodium falciparum 3D7 (PF3D7_0213400) (Q7YTF7 1-343): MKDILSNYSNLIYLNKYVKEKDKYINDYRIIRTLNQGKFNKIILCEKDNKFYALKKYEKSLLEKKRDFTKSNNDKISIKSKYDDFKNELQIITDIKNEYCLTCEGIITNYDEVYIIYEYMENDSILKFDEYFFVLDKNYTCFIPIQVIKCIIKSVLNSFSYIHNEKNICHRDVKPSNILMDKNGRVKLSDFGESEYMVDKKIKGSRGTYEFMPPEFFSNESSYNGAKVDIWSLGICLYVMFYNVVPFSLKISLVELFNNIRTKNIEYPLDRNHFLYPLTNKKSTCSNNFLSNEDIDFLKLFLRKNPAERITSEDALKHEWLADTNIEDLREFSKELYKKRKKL
Chain of Plasmodium falciparum protein kinase 6 (PK6, PF3D7_1337100) (Q8IDW1 1-305): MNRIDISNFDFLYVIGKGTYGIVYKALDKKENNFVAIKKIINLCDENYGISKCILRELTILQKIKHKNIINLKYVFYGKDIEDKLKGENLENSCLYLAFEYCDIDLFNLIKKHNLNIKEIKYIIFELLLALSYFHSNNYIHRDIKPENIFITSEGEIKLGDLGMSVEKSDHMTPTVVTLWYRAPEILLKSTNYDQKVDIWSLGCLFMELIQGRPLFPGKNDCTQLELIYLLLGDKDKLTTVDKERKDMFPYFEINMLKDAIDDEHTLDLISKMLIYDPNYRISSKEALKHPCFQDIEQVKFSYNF
Chain of Calcium-dependent protein kinase 1 (Plasmodium falciparum (isolate 3D7)) (P62344 whole entry, looked up): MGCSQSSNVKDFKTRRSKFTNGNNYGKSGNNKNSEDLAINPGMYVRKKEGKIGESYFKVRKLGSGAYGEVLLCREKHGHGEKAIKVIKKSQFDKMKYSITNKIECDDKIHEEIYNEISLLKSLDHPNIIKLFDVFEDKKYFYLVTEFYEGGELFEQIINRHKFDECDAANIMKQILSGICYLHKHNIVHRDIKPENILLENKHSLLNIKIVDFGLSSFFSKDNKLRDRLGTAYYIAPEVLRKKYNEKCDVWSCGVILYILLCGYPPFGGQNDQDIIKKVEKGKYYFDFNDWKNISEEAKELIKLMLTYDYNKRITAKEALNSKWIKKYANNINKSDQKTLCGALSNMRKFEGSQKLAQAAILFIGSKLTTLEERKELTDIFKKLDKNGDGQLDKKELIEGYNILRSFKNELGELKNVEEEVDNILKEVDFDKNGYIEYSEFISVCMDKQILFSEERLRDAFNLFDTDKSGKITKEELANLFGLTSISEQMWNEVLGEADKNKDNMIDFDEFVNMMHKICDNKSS

In general, inhibition refers to the change of the read-out against control, counted positive when it falls. As to `O=C(Cc1ccccc1)NC(c1ccco1)c1cc(Cl)c2cccnc2c1O` (stereo not given), the growth inhibition in experiment [1] is 93% (active); in experiment [4], 89% (active). Besides, the inhibition in experiment [2] is 44%; in experiment [3], -1%. The result in experiment [5], in experiment [6], in experiment [7] and in experiment [8] was inactive.

With `CCCCCN1CCCC(NS(=O)(=O)c2cccc(C(=O)Nc3cccc(C(F)(F)F)c3)c2)C1` (stereo not given), the values for the growth inhibition in experiment [1] and in experiment [4] were 5% and 86% (active), respectively. For the same compound, the values for the inhibition in experiment [2] and in experiment [3] were 22% and -2%, respectively. Further, the result in experiment [5], in experiment [6], in experiment [7] and in experiment [8] was inactive.

`Cc1ccc2[nH]c(-c3ccc(C(=O)NCc4ccc(Cl)c(Cl)c4)cc3)nc2c1C`: the growth inhibition in experiment [1] was 26%; in experiment [4] it was 96% (active). Besides, the inhibition was 19% in experiment [2] and 5% in experiment [3]. Besides, the outcome in experiment [5], in experiment [6], in experiment [7] and in experiment [8] was inactive.

Turning to `O=C(NCCCN1CCC(Cc2ccccc2)CC1)c1cc2c(Cl)nc3ccccc3c2s1`, the figures for the growth inhibition in experiment [1] and in experiment [4] were 40% and 98% (active), respectively. The values for the inhibition in experiment [2] and in experiment [3] were 22% and -3%, respectively. Further, the result in experiment [5], in experiment [6], in experiment [7] and in experiment [8] was inactive.

In the case of `OCCn1c(CNCCCNc2nc3ccccc3[nH]2)cc2c(Cl)cc(Cl)cc21`, the growth inhibition in experiment [1] is 0%; in experiment [4], 95% (active). Besides, the inhibition in experiment [2] is 29%; in experiment [3], -6%. For the same compound, the result in experiment [5], in experiment [6], in experiment [7] and in experiment [8] was inactive.

Take `CC(C)N1CCN(c2ccc(OCCCN3CCN(c4cccc(Cl)c4Cl)CC3)c(C(F)(F)F)c2)CC1`: the growth inhibition in experiment [1] was 37%; in experiment [4], 94% (active). Besides, the inhibition in experiment [2] is 79% (active); in experiment [3], 0%. The outcome in experiment [5], in experiment [6], in experiment [7] and in experiment [8] was inactive.

Regarding `COc1ccc2nccc([C@@H](O)CN3CCC(NCc4nc5c(F)cc(F)cc5[nH]4)CC3)c2c1`, the results for the growth inhibition in experiment [1] and in experiment [4] were 64% (active) and 99% (active), respectively. The inhibition in experiment [2] was 19%; in experiment [3], 0%. For the same compound, the result in experiment [5], in experiment [6], in experiment [7] and in experiment [8] was inactive.

`COc1cc(Nc2nccc(N3CCC(NC(=O)Nc4cc(C)ccc4C)C3)n2)cc(OC)c1OC` (stereo not given): the growth inhibition in experiment [1] is 52% (active); in experiment [4], 91% (active). Moreover, the inhibition in experiment [2] was 13%; in experiment [3] it was 4%. The outcome in experiment [5], in experiment [6], in experiment [7] and in experiment [8] was inactive.

For the compound `COc1ccc(-c2ccc(CNC(=O)c3cccc(C#N)c3)c(F)c2)cc1CN1CCCN(C)CC1`, the growth inhibition was 30% in experiment [1] and 99% (active) in experiment [4]. In addition, the inhibition is 8% in experiment [2] and -4% in experiment [3]. Besides, the result in experiment [5], in experiment [6], in experiment [7] and in experiment [8] was inactive.

Turning to `CN(CCCNCc1ccc2ccccc2c1)CCCNCc1ccc2ccccc2c1`, the values for the growth inhibition in experiment [1] and in experiment [4] were 79% (active) and 100% (active), respectively. For the same compound, the inhibition in experiment [2] is 100% (active); in experiment [3], 1%. Further, the outcome in experiment [5], in experiment [6], in experiment [7] and in experiment [8] was inactive.

On to `c1ccc(Oc2ccc(Nc3ccnc4cc(-c5ccc(CNCCN6CCOCC6)o5)ccc34)cc2)nc1`, for which the growth inhibition in experiment [1] was 100% (active); in experiment [4], 101% (active). The figures for the inhibition in experiment [2] and in experiment [3] were -7% and -2%, respectively. Besides, the outcome in experiment [5], in experiment [6], in experiment [7] and in experiment [8] was inactive.

`CCNCc1ccc(-c2cccc(-c3nc4ccccc4[nH]3)c2)cc1`: the growth inhibition in experiment [1] was 18%; in experiment [4], 102% (active). Moreover, the results for the inhibition in experiment [2] and in experiment [3] were 26% and 4%, respectively. For the same compound, the result in experiment [5], in experiment [6], in experiment [7] and in experiment [8] was inactive.

`COc1ccc(C(C(=O)NC2CCN(C[C@H](O)c3ccnc4ccc(OC)cc34)CC2)N2CCN(c3ccc(F)cc3)CC2)cc1` (stereo not given in full): the growth inhibition in experiment [1] is 86% (active); in experiment [4], 97% (active). Also, the inhibition in experiment [2] is 16%; in experiment [3] it was -6%. Moreover, the result in experiment [5], in experiment [6], in experiment [7] and in experiment [8] was inactive.

As for `COC(=O)c1ccc2c(c1)nc(Nc1cccc(F)c1)n2CC(O)c1ccccn1` (stereo not given), the growth inhibition in experiment [1] is 96% (active); in experiment [4] it was 99% (active). For the same compound, the inhibition is -7% in experiment [2] and -1% in experiment [3]. Besides, the result in experiment [5], in experiment [6], in experiment [7] and in experiment [8] was inactive.

For the compound `COC(=O)c1cccc(CNCc2ccc(-c3ccc(-c4nc5c(C)cccc5[nH]4)s3)cc2)c1`, the results for the growth inhibition in experiment [1] and in experiment [4] were 64% (active) and 101% (active), respectively. The inhibition is 3% in experiment [2] and 0% in experiment [3]. In addition, the outcome in experiment [5], in experiment [6], in experiment [7] and in experiment [8] was inactive.

With `CN1CCCN(c2ccnc3cc4c(cc23)N(C(=O)c2ccc(Cl)cc2Cl)CC4)CC1`, the figures for the growth inhibition in experiment [1] and in experiment [4] were 51% (active) and 100% (active), respectively. Moreover, the inhibition in experiment [2] was 6%; in experiment [3] it was -2%. The result in experiment [5], in experiment [6], in experiment [7] and in experiment [8] was inactive.

For `CC(=NNC(=S)NCCc1ccccc1)c1ccccn1`, the growth inhibition was 99% (active) in experiment [1] and 100% (active) in experiment [4]. The figures for the inhibition in experiment [2] and in experiment [3] were 73% (active) and 8%, respectively. For the same compound, the result in experiment [5], in experiment [6], in experiment [7] and in experiment [8] was inactive.

With `O=C1CCCN1CCCNCc1ccc(-c2ccc(-c3nc4ccc(F)cc4[nH]3)s2)cc1`, the growth inhibition in experiment [1] is 91% (active); in experiment [4], 100% (active). Moreover, the inhibition in experiment [2] was 19%; in experiment [3], 0%. Further, the outcome in experiment [5], in experiment [6], in experiment [7] and in experiment [8] was inactive.

With `COc1ccc(CC2(CO)CCN(Cc3ccc(O)c(Cl)c3)CC2)cc1`, the growth inhibition in experiment [1] is 14%; in experiment [4], 98% (active). Moreover, the inhibition is -6% in experiment [2] and -2% in experiment [3]. Besides, the outcome in experiment [5], in experiment [6], in experiment [7] and in experiment [8] was inactive.

In the case of `CC(C)(C)c1ccc(CNC(=O)c2ccc(CNC3CCC(N)CC3)s2)cc1` (stereo not given), the growth inhibition was 10% in experiment [1] and 100% (active) in experiment [4]. Besides, the inhibition in experiment [2] was 41%; in experiment [3], 4%. The result in experiment [5], in experiment [6], in experiment [7] and in experiment [8] was inactive.
